Shown is part of a subset that was picked to be rich in hits.
U2OS ROS induce – raises reactive oxygen species in U2OS cancer cells; U2OS ROS induction, H2DCF-DA fluorescence; ROS induction (% of piperlongumine), % at 10 µM; 46,000 compounds, 2% hits; in the data active = ROS induction above about 79%, passing the limit was not always enough; inconclusive = no clear call, values can overlap the other calls;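 note: 0% = DMSO vehicle median and 100% = reference compound median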
NOMO-1 viab – STK33 inhibitor candidate reducing NOMO-1 cell viability | NOMO-1 AML viability, CellTiter-Glo luminescence, 72 h | inhibition, % (concentration not given with the values) | 37,000 compounds, 7.5% hits | AID 2330; in the data active = inhibition above about 80%; inconclusive = no clear call, values can overlap the other calls
Active calls of the source: *; u = inconclusive; x = no result given; ! = not active in a repeat.

SMILES | U2OS ROS induce | NOMO-1 viab
C[C@H](CO)N1C[C@H](C)[C@H](CN(C)C(=O)Nc2cccc3ccccc23)Oc2ncc(-c3cc4ccccc4o3)cc2C1=O | 115* | x
N#Cc1ccc(/C=N/NC(=O)CCCCCCC(=O)Nc2ccccc2O)cc1 | 2 | x
O=C(NC1CCCC1)c1ccc(-n2c(-c3ccccc3)cc3c2CCCC3)cc1 | 7 | x
COc1cc(NC(=O)COc2cc(Cl)c(Cl)cc2Cl)ccc1NC(=O)c1cc2ccccc2o1 | -3 | u
C[C@H]1CN([C@@H](C)CO)C(=O)Cc2cc(NC(=O)c3ccncc3)ccc2O[C@H]1CN(C)Cc1ccc(Cl)c(Cl)c1 | 4 | 69
Cc1noc(C)c1S(=O)(=O)Nc1cccc2c1O[C@H](CN(C)C)[C@H](C)CN([C@@H](C)CO)C2=O | -4 | 0
C[C@@H]1CN([C@@H](C)CO)C(=O)Cc2cc(NS(=O)(=O)c3cccs3)ccc2O[C@@H]1CN(C)Cc1ccc(C(=O)O)cc1 | 10 | -10
Cc1ccc2oc(-c3ccc(Cl)c(NC(=O)COc4ccc(C)c(C)c4)c3)nc2c1 | 2 | 16
Cc1ccc(C(Nc2ccccn2)c2ccc3ccc(C)nc3c2O)cc1 (stereo not drawn) | 17 | 132*
CCCCc1nc2sc3c(Cl)ncnc3c2c2c1COC(C)(C)C2 | 113* | x
C/C=C/C(=O)NCC1OCCc2ccccc21 (stereo not drawn) | -16 | x
COCCOC(=O)N1C(=O)[C@@]2(c3cc(C#CCC(C(=O)OC)C(=O)OC)ccc31)[C@H](C(=O)NC[C@H](O)c1ccccc1)[C@H]1C(=O)O[C@H](c3ccccc3)[C@H](c3ccccc3)N1[C@@H]2c1ccc(O)cc1 | 47 | x
C[C@H]1CN([C@@H](C)CO)C(=O)c2cccc(NC(=O)c3ccc(-c4nccs4)cc3)c2O[C@@H]1CN(C)Cc1ccc(C(=O)Nc2ccccc2N)cc1 | 159* | 124*
COc1ccc(CN2C(=O)C(O)(CC(=O)c3ccco3)c3ccccc32)cc1OC (stereo not drawn) | x | 118*
O=C(CN1C(=O)C2C3C=CC(C4CC34)C2C1=O)Nc1ccc(Oc2ccc(Br)cc2)cc1 (stereo not drawn) | 9 | 86*
Cc1noc(C)c1NC(=O)N(C)C[C@@H]1Oc2ccc(NC(=O)Nc3ccc(C(F)(F)F)cc3)cc2CC(=O)N([C@H](C)CO)C[C@@H]1C | 5 | 5
C[C@@H]1CN([C@@H](C)CO)C(=O)c2cccc(NC(=O)Nc3ccccc3)c2O[C@@H]1CN(C)Cc1ccc(-c2ccccc2)cc1 | 82* | 102*
COc1ccc(C)cc1NC(=O)CCN1CCN(Cc2ccccc2)CC1 | 14 | -1
C[C@H]1CN([C@@H](C)CO)C(=O)c2cc(NC(=O)Nc3ccc(F)cc3)ccc2O[C@H]1CN(C)S(=O)(=O)c1ccc(F)cc1 | -4 | 24
C[C@@H]1CN([C@H](C)CO)C(=O)Cc2cc(NC(=O)Nc3ccc4c(c3)OCO4)ccc2O[C@@H]1CN(C)S(=O)(=O)c1ccccc1 | 67 | 3
C[C@@H]1CN([C@H](C)CO)C(=O)c2cc(NC(=O)Cc3cn(C)c4ccccc34)ccc2O[C@@H]1CN(C)Cc1ccccc1 | 6 | 45
C[C@@H]1CN([C@@H](C)CO)C(=O)Cc2cc(NS(=O)(=O)c3ccccc3)ccc2O[C@@H]1CN(C)Cc1ccc(Oc2ccccc2)cc1 | 6 | 63
C[C@H]1CN([C@@H](C)CO)C(=O)c2cccc(NC(=O)c3ccc(-c4nccs4)cc3)c2O[C@H]1CN(C)Cc1ccncc1 | 3 | 12
COC(=O)c1ccccc1NC(=O)COc1ccc(C)cc1C | -1 | 2
C[C@H](CO)N1C[C@H](C)[C@@H](CN(C)Cc2ccncc2)Oc2ccc(NC(=O)Cc3cn(C)c4ccccc34)cc2C1=O | u | 92*
SMILES | U2OS ROS induce | NOMO-1 viab
O=C(OC1(C#CCN2CCCCC2)CCCCC1)c1ccccc1 | 19 | 117*
C=CCn1c(=O)c2c(C)c(C)sc2n2c(Nc3ccc(C(=O)OCC)cc3)nnc12 | 194* | 29
C[C@H](CO)N1C[C@H](C)[C@@H](CN(C)S(C)(=O)=O)Oc2c(NC(=O)c3nc4ccccc4s3)cccc2C1=O | -2 | 12
N#Cc1c(C(F)(F)F)cc(-c2cccs2)nc1S/C=C/C(=O)c1ccccc1 | 126* | 116*
COc1ccc(CN(C)C[C@H]2Oc3ccc(NC(=O)NC4CCCCC4)cc3C(=O)N([C@H](C)CO)C[C@H]2C)cc1 | -4 | 25
C[C@H]1CN([C@@H](C)CO)C(=O)c2cc(NC(=O)Nc3ccc(C(F)(F)F)cc3)ccc2O[C@@H]1CN(C)CC1CCCCC1 | -4 | 59
C[C@@H]1CN([C@@H](C)CO)C(=O)Cc2cc(NS(=O)(=O)c3ccc(F)cc3)ccc2O[C@@H]1CN(C)Cc1ccccc1 | 5 | 54
CCCc1nc(NCc2ccccc2)c(C#N)c2c1CCCC2 | -5 | x
CS(=O)(=O)N(CC(=O)Nc1ccccc1C(=O)N1CCCC1)c1cccc(F)c1 | -9 | -10
O=C(CC1Sc2ncnn2C1=O)Nc1ccc(Cl)cc1 (stereo not drawn) | x | 107*
COC(=O)COc1cccc(NC(=O)c2cccs2)c1 | -3 | 137*
COC(=O)c1ccc(-c2ccco2)n1Cc1ccccc1 | -6 | x

Source: PubChem
